Inconclusive results are not listed. A number with no mark means an inactive call. Active and inactive are the calls of the source. Calls follow the shape of the dose curve; as a rule, active = well fitted cell-killing curve with a large enough effect; inconclusive = small, poorly fitted or top-dose-only effect, or effect the other way; inactive = no such curve, though single readings can be large or run the other way. *1 amine or outer side, *2 acyl side, *3 side chain or, on linkers, in order; H or OH if unused. Where a SMILES comes first, the peptide text is derived from it. Bridges are numbered along the chain shown (N, C = ends). Roman numbers before positions name the chains, in order. [ ]: non-standard residue; d: D form. Actinocin(9to1) = Cc1c2oc3c(C)ccc(C(=O)[*:1])c3nc-2c(C(=O)[*:2])c(N)c1=O; NMeV = CN[C@H](C(=O)O)C(C)C; Sar = CNCC(=O)O
% is scaled to controls: 0 for no effect and ±100 for the full control effect; potency is read from the fitted curve at half-maximal effect.

For this assay, the system named is CASKI. The assay can be described thus: Confirmatory qHTS for gynecologic anti-cancer compounds from libraries of approved drugs and bioactive compounds. Also: nearly all actives have a fitted effect of over 55% in size. To be noted: gynecologic cancer cell panel viability, ATPlite luminescence, 48 h; series mostly up to 57.6 µM; activity change, negative = viability loss: at the top concentration. Summed up:
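Seeding 1,000 cells per well preceded overnight (16 h) attachment, after which 48 h drug treatment across 57.5 uM–0.977 nM (11 points) was applied. Remaining cellular ATP, detected by ATPlite luminescence, defined IC50.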
Background: qHTS replaces the single test concentration by a dilution series.
On to `COc1ccc(-c2ccc3c(N4CCOCC4C)nc(N4CCOCC4C)nc3n2)cc1CO` (centres undefined), for which the “activity change, negative = viability loss” value is -2.48%.

As to `CCN[C@H]1C[C@H](C)S(=O)(=O)c2sc(S(N)(=O)=O)cc21`, the “activity change, negative = viability loss” value was 34.2%.

Take `Cc1cc(C2CCCCC2)n(O)c(=O)c1`: the Potency was 3.96 µM (active).

On to `CC[C@]1(O)C[C@H]2CN(CCc3c([nH]c4ccccc34)[C@@](C(=O)OC)(c3cc4c(cc3OC)N(C=O)[C@H]3[C@@](O)(C(=O)OC)[C@H](OC(C)=O)[C@]5(CC)C=CCN6CC[C@]43[C@@H]65)C2)C1`, for which the “activity change, negative = viability loss” value is -0.871%.

On to `O=C(/C=C/c1cccc(S(=O)(=O)Nc2ccccc2)c1)NO`, for which the Potency was 4.73 µM (active).

In the case of `CN1CCN(c2ccc(OC(F)(F)F)c(Nc3ncc4c(n3)-c3c(c(C(N)=O)nn3CCO)CC4)c2)CC1`, the “activity change, negative = viability loss” value is -21.7%.

For the compound `CNC(=O)c1nn(C)c2c1C(C)(C)Cc1cnc(Nc3ccc(N4CCN(C)CC4)cc3)nc1-2`, the Potency was 10.9 µM (active).

For the compound `Oc1cn2c(n1)Nc1ccc(Cl)c(Cl)c1C2`, the “activity change, negative = viability loss” value is -3.46% [at 19.5 µM].

Consider `COc1cc2nccc(Oc3ccc(NC(=O)Nc4cc(C)on4)c(Cl)c3)c2cc1OC`, for which the Potency was 27.3 µM (active).

Consider `CCOc1cc2ncc(C#N)c(Nc3ccc(F)c(Cl)c3)c2cc1NC(=O)/C=C/CN(C)C`, for which the Potency is 8.63 µM (active).

`Cc1ccc(NC(=O)c2ccc(CN3CCN(C)CC3)cc2)cc1Nc1nccc(-c2cccnc2)n1`: the “activity change, negative = viability loss” value was -19.5%.

As for `CC(C)C[C@H](NC(=O)[C@H](CCc1ccccc1)NC(=O)CN1CCOCC1)C(=O)N[C@@H](Cc1ccccc1)C(=O)N[C@@H](CC(C)C)C(=O)[C@@]1(C)CO1`, the Potency was 9.68 µM (active).

Take `CCCC(Nc1nc(-c2ccc(NC(=O)NCC)c(OC)c2)ncc1C)c1cccnc1` (centres undefined): the “activity change, negative = viability loss” value is 0.638%.

For the compound `C[C@]12CCC(=O)C=C1CC[C@@H]1[C@@H]2[C@@H](O)C[C@@]2(C)[C@H]1CC[C@]2(O)C(=O)CO`, the “activity change, negative = viability loss” value is 21.2%.

`COc1cc(Nc2ncc3c(n2)-c2ccc(Cl)cc2C(c2c(F)cccc2OC)=NC3)ccc1C(=O)O`: the Potency was 19.3 µM (active).

With `CCc1c2c(nc3ccc(O)cc13)-c1cc3c(c(=O)n1C2)COC(=O)[C@]3(O)CC`, the Potency is 0.153 µM (active).

Turning to `CC(=O)NCC(=O)N1C2CCC1c1cc(Nc3ncc(C(F)(F)F)c(NC4CCC4)n3)ccc12` (centres undefined), the Potency was 9.68 µM (active).

Regarding `Cc1[nH]c2ccccc2c1CCNCc1ccc(/C=C/C(=O)NO)cc1`, the Potency was 0.611 µM (active).

`CCc1cccc(CC)c1NC(=O)N1Cc2[nH]nc(NC(=O)c3ccc(N4CCN(C)CC4)cc3)c2C1`: the Potency is 19.3 µM (active).

For `Cc1c2oc3c(C)ccc(C(=O)N[C@@H]4C(=O)N[C@H](C(C)C)C(=O)N5CCC[C@H]5C(=O)N(C)CC(=O)N(C)[C@@H](C(C)C)C(=O)O[C@@H]4C)c3nc-2c(C(=O)N[C@@H]2C(=O)N[C@H](C(C)C)C(=O)N3CCC[C@H]3C(=O)N(C)CC(=O)N(C)[C@@H](C(C)C)C(=O)O[C@@H]2C)c(N)c1=O` (I: T[dV]P[Sar][NMeV] / II: T[dV]P[Sar][NMeV]; ester I:1-I:C, II:1-II:C; linker I:N-II:N via Actinocin(9to1)), the Potency is 0.611 µM (active).

In the case of `Cc1c(NC(=O)OCC2COCCN2)cn2ncnc(Nc3ccc4c(cnn4Cc4cccc(F)c4)c3)c12` (centres undefined), the Potency is 19.3 µM (active).

As to `C#C[C@]1(O)CC[C@H]2[C@@H]3CCC4=CC(=O)CC[C@@H]4[C@H]3CC[C@@]21CC`, the “activity change, negative = viability loss” value was -2.14%.

Take `CCN1CCN(Cc2ccc(-c3cc4c(NC(C)c5ccccc5)ncnc4[nH]3)cc2)CC1` (centres undefined): the Potency was 19.3 µM (active).

Regarding `CN(C)C(CCOc1cccc2ccccc12)c1ccccc1` (centres undefined), the “activity change, negative = viability loss” value was -2.64%.

For the compound `COC(C)(C)CCn1nc(Nc2c(C)cccc2C)c2cnc(Nc3ccc(OCCN4CCCC4)c(F)c3)nc21`, the Potency was 3.43 µM (active).

Consider `O=C(Nc1cccnc1)N1CCC(Cc2cccc(Oc3ccc(C(F)(F)F)cn3)c2)CC1`, for which the Potency is 12.2 µM (active).

As to `CC(C)C[C@H](NC(=O)[C@@H](NC(=O)c1cccc(-c2ccccc2)n1)[C@@H](C)O)B(O)O`, the Potency is 0.0611 µM (active).

As for `COc1cc(N2CCC(N(C)C)CC2)ccc1Nc1ncc(Cl)c(Nc2ccccc2P(C)(C)=O)n1`, the Potency is 7.69 µM (active).

As to `CCC(=O)N1CCN(c2ccc(-n3c(=O)ccc4cnc5ccc(-c6cnc7ccccc7c6)cc5c43)cc2C(F)(F)F)CC1`, the activity change, negative = viability loss is -25.9% [at 10.7 µM].

With `CNC(=O)c1ccccc1Sc1ccc2c(/C=C/c3ccccn3)n[nH]c2c1`, the Potency is 13.7 µM (active).

Turning to `CN(C)CC/C=C1\c2ccccc2COc2ccccc21`, the “activity change, negative = viability loss” value was -1.95%.

On to `CCCc1nn(C)c2c(=O)[nH]c(-c3cc(S(=O)(=O)N4CCN(C)CC4)ccc3OCC)nc12`, for which the “activity change, negative = viability loss” value is 20.6%.

For `CCN1C[C@H](C)n2c(c(O)c3c(=O)n(Cc4ccc(F)c(Cl)c4)nc(C(=O)NC)c32)C1=O`, the “activity change, negative = viability loss” value was 13.6%.

Regarding `Nc1ccccc1NC(=O)c1ccc(CNC(=O)OCc2cccnc2)cc1`, the Potency was 15.3 µM (active).
